According to the supplement of paper PMC12350171:
Where a name gives a salt, the structure may show the parent alone. A number with no mark means an inactive call.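 The calls were made as follows: active = AUC significantly below DMSO controls by Student t-fit with adjusted P under 0.01; inactive = not significantly reduced.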

system: Haemophilus parainfluenzae; assay: growth AUC normalised to DMSO control (fraction of control); higher = less growth inhibition, active = hit call of the paper; conditions: 20 µM
How it was run: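 Three biological replicates were carried out, with OD578 read hourly for 24 h. Before inoculation at a starting OD578 of 0.01, pathogens were passaged anaerobically twice; plates were pre-reduced mGAM containing 20 μM compound and 1% DMSO, sealed with breathable membranes, and the Haemophilus parainfluenzae medium carried added hemin and NAD. Area under each growth curve was calculated by the trapezoidal rule up to the exponential-to-stationary transition and normalised to DMSO controls on the same plate.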

SMILES | growth AUC normalised to DMSO control
O=c1[nH]c(=O)n([C@H]2C[C@H](O)[C@@H](CO)O2)cc1C(F)(F)F [Trifluridine] | 1.08
CCS(=O)(=O)CCn1c([N+](=O)[O-])cnc1C [Tinidazole] | 0.987
O=C(O)CCCC[C@@H]1SC[C@@H]2NC(=O)N[C@@H]21 [Biotin] | 1.01
CCOC(=O)C(C)(C)Oc1ccc(Cl)cc1 [Clofibrate] | 1.01
CC(C)(C)C(=O)OCOC(=O)[C@@H]1N2C(=O)[C@@H](NC(=O)[C@H](N)c3ccccc3)[C@H]2SC1(C)C [Pivampicillin] | 0.942
Nc1ccn([C@H]2CC[C@@H](CO)O2)c(=O)n1 [Zalcitabine] | 1.06
Cc1cn[nH]c1 [Fomepizole] | 0.954
O=C(O)CCNC(=O)c1ccc(/N=N/c2ccc(O)c(C(=O)O)c2)cc1 [Balsalazide disodium salt] | 1.07
CC(=O)O[C@]1(C(C)=O)CC[C@H]2[C@@H]3C=C(C)C4=CC(=O)CC[C@]4(C)[C@H]3CC[C@@]21C [Megestrol acetate] | 1.06
OCCN1CCN(CC/C=C2/c3ccccc3Sc3ccc(Cl)cc32)CC1 [Zuclopenthixol dihydrochloride] | 0.916
CCC1(C)CC(=O)NC1=O (centres undefined) [Ethosuximide] | 1.06
Cc1cn([C@H]2C=C[C@@H](CO)O2)c(=O)[nH]c1=O [Stavudine] | 1.02
OCCN1CCN(CCCN2c3ccccc3C=Cc3ccccc32)CC1 [Opipramol dihydrochloride] | 0.911
NS(=O)(=O)c1cc2c(cc1Cl)NC(C(Cl)Cl)NS2(=O)=O (centres undefined) [Trichlormethiazide] | 1.01
C[C@]12C=CC(=O)C=C1CC[C@@H]1[C@@H]2[C@@H](O)C[C@@]2(C)[C@H]1CC[C@]2(O)C(=O)CO [Prednisolone] | 0.935
CCOc1ccc(NC(C)=O)cc1 [Phenacetin] | 0.924
C[C@]1(Cn2ccnn2)[C@H](C(=O)O)N2C(=O)C[C@H]2S1(=O)=O [Tazobactam] | 1.02
Cc1ccc(S(=O)(=O)NC(=O)NN2CCCCCC2)cc1 [Tolazamide] | 1.04
CN1CCC(=C2c3ccccc3CCc3sccc32)CC1 [Pizotifen malate] | 0.936
COC(=O)Nc1nc2cc(C(=O)c3cccs3)ccc2[nH]1 [Nocodazole] | 1.03

SMILES | growth AUC normalised to DMSO control
CCN(CCO)CCCC(C)Nc1ccnc2cc(Cl)ccc12 (centres undefined) [Hydroxychloroquine sulfate] | 1
CC(=O)O[C@]1(C(C)=O)CC[C@H]2[C@@H]3C=C(Cl)C4=CC(=O)[C@@H]5C[C@@H]5[C@]4(C)[C@H]3CC[C@@]21C [Cyproterone acetate] | 1.01
O=C(O)Cc1ccccc1Nc1c(Cl)cccc1Cl [Diclofenac sodium] | 0.936
COc1ccc(CC(C)NCC(O)c2ccc(O)c(NC=O)c2)cc1 (centres undefined) [Formoterol fumarate] | 1.09
CCCC1O[C@@H]2C[C@H]3[C@@H]4CCC5=CC(=O)C=C[C@]5(C)[C@H]4[C@@H](O)C[C@]3(C)[C@]2(C(=O)CO)O1 (some centres undefined) [Budesonide] | 0.964
Cc1ccc2c(c1)c1c3n2CCNC3CCC1 (centres undefined) [Pirlindole mesylate] | 0.995
CCC1(c2ccccc2)NC(=O)N(C)C1=O (centres undefined) [Mephenytoin] | 1.04
CCN(CC)CCOCCOC(=O)C1(c2ccccc2)CCCC1 [Carbetapentane citrate] | 1
COc1ccccc1OCC(O)COC(N)=O (centres undefined) [Methocarbamol] | 0.977
N=C(N)NCc1cccc(I)c1 [Iobenguane sulfate] | 1.02
Cc1cnc(C(=O)O)c[n+]1[O-] [Acipimox] | 0.94
C[N+](C)(C)CCOC(N)=O [Carbachol chloride] | 1.09
CCc1c2c(nc3ccc(OC(=O)N4CCC(N5CCCCC5)CC4)cc13)-c1cc3c(c(=O)n1C2)COC(=O)[C@]3(O)CC [Irinotecan hydrochloride trihydrate] | 1
CCN1C(=O)NC(c2ccccc2)C1=O (centres undefined) [Ethotoin] | 1.01
CCOC(=O)c1ccc(N)cc1 [Benzocaine] | 1.02
CCn1cc(C(=O)O)c(=O)c2cc(F)c(N3CCN(C)CC3)cc21 [Pefloxacin] | 0.0557 (active)
COCCOC(=O)C1=C(C)NC(C)=C(C(=O)OC/C=C/c2ccccc2)C1c1cccc([N+](=O)[O-])c1 (centres undefined) [Cilnidipine] | 1
COc1cc(N)c(Cl)cc1C(=O)NC1CCN(Cc2ccccc2)CC1 [Clebopride maleate] | 0.989
Nc1ccc(/N=N/c2ccccc2)c(N)n1 [Phenazopyridine hydrochloride] | 0.922
